Assay results as given in PubChem BioAssay AID624255 (Broad Institute, 2012).
“And” between values parts separate entries of the source, which are not always exact repeats. Equal entries are not always repeated. About 4,600 (6%) of roughly 77,000 compounds were called active. Roughly 1% stayed inconclusive and do not appear here.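 The calls were made as follows: active = mean inhibition above about 93%, with at least 55% of replicates each passing it (limit read from the data, passing the limit was not always enough); inconclusive = only one of those two conditions holds; inactive = neither condition holds.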 The list comes from a sample in which actives are over-represented; it also holds similar structures and randomly drawn compounds.

Test: growth inhibition of T. cruzi in host fibroblasts – cell-based, beta-gal Tulahuen parasites, NIH3T3 host, luminescence, primary screen (AID 624255)
Conditions: T. cruzi beta-gal in NIH3T3, GalScreen luminescence, 90 h; at 8.34 µM; stronger effect = higher value
In the case of `COc1cccc(NC(=O)C[C@@H]2CC[C@H]3[C@@H](COc4ccc(NC(=O)C5CCOCC5)cc4C(=O)N3C)O2)c1`, the inhibition was 24.1% (inactive). In the case of `COc1ccc(S(=O)(=O)Nc2ccc3c(c2)C(=O)N([C@@H](C)CO)C[C@H](C)[C@H](CN(C)S(=O)(=O)c2ccc(F)cc2)OCCCC[C@@H](C)O3)cc1`, the inhibition was 94.5% (inactive). For `C[C@@H]1CN([C@H](C)CO)C(=O)c2cc(NC(=O)Nc3ccc(C(F)(F)F)cc3)ccc2O[C@@H](C)CCCCO[C@@H]1CN(C)Cc1ccc(C(F)(F)F)cc1`, the inhibition was 86.3% (inactive). With `CC(C)CC#Cc1ccc2c(c1)O[C@H](CN(C)C(=O)C1CC1)[C@@H](C)CN([C@@H](C)CO)S2(=O)=O` the inhibition was 115% (active). For `C[C@@H]1CN([C@@H](C)CO)S(=O)(=O)c2ccc(-c3cccc(F)c3)cc2O[C@@H]1CN(C)S(=O)(=O)c1ccccc1`, the inhibition was 117% (active). With `C[C@@H]1CN([C@H](C)CO)S(=O)(=O)c2ccc(C#CCN(C)C)cc2O[C@@H]1CN(C)C(=O)CN(C)C` the inhibition was -40.2% (inactive). For `C[C@@H](NC(=O)[C@H]1[C@H](CO)[C@H]2Cn3c(cccc3=O)[C@H]2N1C(=O)C1CC1)c1ccccc1`, the inhibition was -11.1% (inactive). With `C[C@@H]1CN([C@@H](C)CO)S(=O)(=O)c2ccc(C#CCN(C)C)cc2O[C@@H]1CN(C)CC1CC1` the inhibition was -40.3% (inactive). For `Cc1cccc(S(=O)(=O)N2CCCCN3[C@@H](CO)[C@H](c4ccc(-c5cccnc5)cc4)[C@@H]3C2)c1`, the inhibition was 12.6% (inactive). For `CC(=O)N1[C@@H](CO)[C@@H]2c3ccccc3N(S(=O)(=O)c3ccccc3)C[C@@H]21`, the inhibition was 17.9% (inactive). In the case of `COc1ccc(NC(=O)N(C)C[C@H]2OCCCC[C@H](C)Oc3ccc(NC(=O)Nc4ccc(C(F)(F)F)cc4)cc3C(=O)N([C@@H](C)CO)C[C@@H]2C)cc1`, the inhibition was 110% (active). With `C/C=C/c1ccc([C@@H]2[C@@H](CO)N(C(=O)CC)[C@H]2CN(C)C(=O)C2CC2)cc1` the inhibition was 15% (inactive). With `C[C@H](CO)N1C[C@H](C)[C@@H](CN(C)C(=O)Nc2ccc3c(c2)OCO3)OCCCC[C@H](C)Oc2ccc(NC(=O)Nc3ccc4c(c3)OCO4)cc2C1=O` the inhibition was 66.3% (inactive). With `CC(C)NC(=O)Nc1ccc2c(c1)C(=O)N([C@@H](C)CO)C[C@H](C)[C@H](CN(C)S(=O)(=O)c1ccc(Cl)cc1)OCCCC[C@H](C)O2` the inhibition was 106% (active). With `O=C(C[C@@H]1CC[C@@H]2[C@H](COC[C@@H](O)CN2Cc2ccccc2)O1)NCCc1ccccc1` the inhibition was 13.4% (inactive). With `CO[C@H]1CN(C)C(=O)c2ccc(NS(C)(=O)=O)cc2OC[C@H](C)N(C(=O)C2CCC2)C[C@H]1C` the inhibition was 11% (inactive). With `O=C(Nc1cccc(F)c1)N1CCCCN2[C@H](CO)[C@H](c3ccc(C#CC4CC4)cc3)[C@@H]2C1` the inhibition was 122% (active). For `C[C@H](CO)N1C[C@H](C)[C@H](CN(C)C(=O)C2CCCCC2)Oc2ncc(C#Cc3cccc(F)c3)cc2C1=O`, the inhibition was 120% (active). With `C[C@H](CO)N1C[C@H](C)[C@H](CN(C)Cc2ccncc2)Oc2cc(-c3cncnc3)ccc2S1(=O)=O` the inhibition was 16.7% (inactive). In the case of `Cc1ccc(S(=O)(=O)N(C)C[C@@H]2OCCCC[C@@H](C)Oc3ccc(NS(=O)(=O)c4ccc(F)cc4)cc3C(=O)N([C@H](C)CO)C[C@H]2C)cc1`, the inhibition was 110% (active). With `O=C(Cc1ccccc1)N1CC[C@H]2[C@H](CO)Nc3ccc(-c4ccccc4F)cc3[C@H]21` the inhibition was 111% (active). For `CC(=O)N(C)C[C@@H]1Oc2cc(-c3cccnc3)ccc2S(=O)(=O)N([C@H](C)CO)C[C@H]1C`, the inhibition was -140% (inactive). In the case of `CC(=O)NC[C@@H]1[C@@H](c2ccc(-c3ccccc3F)cc2)[C@@H](CO)N1C(=O)C1CC1`, the inhibition was 108% (active). With `CN1C(=O)c2cc(NC(=O)Nc3ccccc3Cl)ccc2OC[C@H]2O[C@@H](CC(=O)O)CC[C@H]21` the inhibition was 15.3% (inactive). In the case of `CNC[C@@H]1Oc2cc(C#CC3CCCC3)ccc2S(=O)(=O)N([C@@H](C)CO)C[C@@H]1C`, the inhibition was 61% (inactive). In the case of `CN1C(=O)c2cc(NC(=O)Cc3cccs3)ccc2OC[C@@H]2O[C@@H](CC(=O)N[C@@H]3CCN(Cc4ccccc4)C3)CC[C@H]21`, the inhibition was 50.2% (inactive). With `COc1ccccc1NC(=O)N[C@H]1C=C[C@@H](CC(=O)N[C@@H](C)c2ccccc2)O[C@@H]1CO` the inhibition was 3.52% (inactive). With `C[C@@H]1CCCCO[C@H](CN(C)C(=O)Nc2cccc3ccccc23)[C@@H](C)CN([C@@H](C)CO)C(=O)c2cc(NC(=O)Nc3ccc(F)cc3)ccc2O1` the inhibition was 91.1% (inactive). For `COc1ccc(C#Cc2ccc([C@H]3[C@@H](CO)N4CCCCN(S(=O)(=O)c5cn(C)cn5)C[C@H]34)cc2)cc1`, the inhibition was 50.5% (inactive). With `CC(C)CC#Cc1ccc2c(c1)O[C@H](CN(C)S(=O)(=O)c1cccc(F)c1)[C@@H](C)CN([C@@H](C)CO)S2(=O)=O` the inhibition was 119% (active). For `Cc1ccc(S(=O)(=O)N2C[C@H](O)COC[C@@H]3O[C@@H](CC(=O)NCC4CCCCC4)CC[C@H]32)cc1`, the inhibition was 5.15% (inactive). For `CC(=O)N1[C@@H](CO)[C@H](c2ccccc2)[C@@H]1CN(C)C(=O)CN1CCOCC1`, the inhibition was 50.9% (inactive). With `COc1cccc(NC(=O)N(C)C[C@H]2OCc3ccccc3-c3ccccc3C(=O)N([C@H](C)CO)C[C@@H]2C)c1` the inhibition was -8.4% (inactive). For `CNC[C@H]1OCCCC[C@@H](C)Oc2ccc(NS(C)(=O)=O)cc2C(=O)N([C@H](C)CO)C[C@H]1C`, the inhibition was 101% (active). In the case of `O=C(C[C@@H]1C[C@@H]2c3cc(NC(=O)Nc4ccc(C(F)(F)F)cc4)ccc3O[C@@H]2[C@@H](CO)O1)NCCc1ccccc1`, the inhibition was 93.5% (inactive). In the case of `C[C@@H]1CN([C@H](C)CO)C(=O)c2cc(-c3ccc(C#N)cc3)cnc2O[C@@H]1CN(C)C(=O)Nc1ccccc1`, the inhibition was 33.2% (inactive). With `COc1ccc(NC(=O)N(C)C[C@@H]2OCCCC[C@@H](C)Oc3ccc(NS(=O)(=O)c4cn(C)cn4)cc3C(=O)N([C@@H](C)CO)C[C@H]2C)cc1` the inhibition was 18.4% (inactive). For `C/C=C/c1cnc2c(c1)C(=O)N([C@@H](C)CO)C[C@@H](C)[C@@H](CN(C)C(=O)C1CCOCC1)O2`, the inhibition was -31.5% (inactive). With `O=C(c1ccc(F)cc1)N1CCCCN2[C@@H](CO)[C@H](c3ccc(-c4ccccc4)cc3)[C@@H]2C1` the inhibition was 61.8% (inactive). For `CC=Cc1ccc2n(c1=O)C[C@H]1[C@H](CO)[C@@H](C(=O)NCc3ccncc3)N(Cc3cncnc3)[C@@H]21` (mixture of isomers), the inhibition was 37.5% (inactive). For `COc1cccc(S(=O)(=O)Nc2ccc3c(c2)[C@@H]2C[C@@H](CC(=O)NCc4ccc(Cl)cc4)O[C@H](CO)[C@@H]2O3)c1`, the inhibition was 32.2% (inactive). For `OC[C@@H]1[C@H](c2ccc(C#Cc3ccccc3)cc2)[C@@H]2CN(Cc3cncnc3)CCCCN12`, the inhibition was 112% (active). With `C[C@@H]1CN([C@@H](C)CO)C(=O)CCCn2nncc2CO[C@@H]1CN(C)Cc1ccccc1` the inhibition was -1.5% (inactive). For `C[C@@H]1CN([C@H](C)CO)C(=O)CCCn2nncc2CO[C@@H]1CN(C)Cc1ccc(C(=O)Nc2ccccc2N)cc1`, the inhibition was 103% (active). For `C[C@H]1CN([C@@H](C)CO)C(=O)CCCn2cc(nn2)CO[C@@H]1CN(C)S(=O)(=O)c1ccc(-c2ccccc2)cc1`, the inhibition was 3.26% (inactive) and 11.9% (inactive). With `CCN1[C@@H]2c3ccc(C4=CCCC4)c(=O)n3C[C@@H]2[C@@H](CO)[C@@H]1C(=O)NCc1ccccn1` the inhibition was 26.1% (inactive). For `COc1ccc(-c2ccc3c(c2)[C@H]2[C@H](CCN2S(=O)(=O)c2ccccc2F)[C@H](CO)N3)cc1`, the inhibition was 14.9% (inactive). In the case of `COc1ccccc1C#Cc1ccc([C@H]2[C@H](CO)N3CCCCN(C(=O)C4CCC4)C[C@@H]23)cc1`, the inhibition was 109% (active). With `Cc1noc(C)c1S(=O)(=O)N(C)C[C@@H]1OCCCC[C@@H](C)Oc2ccc(NC(=O)c3ccccc3)cc2C(=O)N([C@@H](C)CO)C[C@@H]1C` the inhibition was 14.7% (inactive). In the case of `CCNC(=O)C[C@@H]1CC[C@H]2[C@@H](COc3ccc(NC(=O)NC(C)C)cc3C(=O)N2C)O1`, the inhibition was 39.8% (inactive). In the case of `CCNC[C@@H]1[C@@H](c2ccccc2)[C@@H](CO)N1C(=O)Cc1ccccn1`, the inhibition was 31.9% (inactive). In the case of `Cc1ccc(S(=O)(=O)Nc2ccc3c(c2)C(=O)N([C@@H](C)CO)C[C@@H](C)[C@H](CN(C)Cc2ccncc2)O3)cc1`, the inhibition was 5.91% (inactive). In the case of `CCCC(=O)Nc1ccc2c(c1)C(=O)N(C)C[C@@H](OC)[C@@H](C)CN(Cc1cncnc1)[C@@H](C)CO2`, the inhibition was -11% (inactive). With `C[C@@H]1CCCCO[C@H](CN(C)S(=O)(=O)c2cccs2)[C@H](C)CN([C@H](C)CO)C(=O)c2cc(NC(=O)c3ccccc3)ccc2O1` the inhibition was 88.6% (inactive). With `Cc1ccc(-c2ccc3c(c2)O[C@H](CN(C)C)[C@@H](C)CN([C@@H](C)CO)S3(=O)=O)cc1` the inhibition was 71.8% (inactive). For `CCCNC(=O)C[C@@H]1CC[C@H]2[C@H](COc3ccc(NC(=O)c4ccc(Cl)cc4)cc3C(=O)N2C)O1`, the inhibition was 29.6% (inactive). With `COc1cccc(CNC(=O)c2cc3c(c(-c4cccc(-c5ccc(C#N)cc5)c4)n2)[C@@H](CCO)N([S@](=O)C(C)(C)C)C3)c1` the inhibition was 84.2% (inactive). In the case of `CCCNC(=O)Nc1ccc2c(c1)OC[C@@H](C)N(C(=O)c1ccccc1F)C[C@H](C)[C@@H](OC)CN(C)C2=O`, the inhibition was 52.3% (inactive).
